From PubChem
In the library only some 2.6% were active in any assay of this set; here they are far more common.
NTMT1 inh: Primary qHTS for Inhibitors of N-terminal methyltransferase 1 (NTMT1): MTaseGlo Assay; NTMT1 MTase-Glo SAH luminescence, purified enzyme; N-terminal Xaa-Pro-Lys N-methyltransferase 1 (Homo sapiens), Q9BV86; actives 2.5% (n = 59,000); Potency, µM (doses to about 114 µM), without a hit: at the highest dose activity change, negative = inhibition, most hits filed as inhibitors;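 further: potency means the concentration at half of the fitted maximal effect; plate controls were DMSO vehicle for no effect and no enzyme for full effect; nearly all actives have a fitted effect of over 65% in size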
FH mod: Identification of activators of human fumarate hydratase by quantitative high-throughput screening. FH coupled MDH/diaphorase resazurin fluorescence, 15 min. Potency, µM (highest dose often 79.9 µM), without a hit: top-dose activity change, negative = inhibition, usual class: inhibitors. actives 0.22% (n = 54,000). AID 1347055, 2019; further: potency means the concentration at half of the fitted maximal effect; on the % scale 0 is the no-effect control and ±100 the full control effect; the screen sought activators but most active calls are inhibition curves; nearly all actives have a fitted effect of over 45% in size
HTT prom inh: Primary qHTS for Identification of Small Molecule Inhibitors of Huntingtin Promoter Activity; HEK293 HTT promoter firefly luciferase reporter, 24 h; Potency, µM (titrated, usually from 57.5 µM), without a hit: top-dose activity change, negative = inhibition, most hits filed as inhibitors; actives 0.93% (n = 48,000); AID 1508623, 2021; further: potency means the concentration at half of the fitted maximal effect; nearly all actives have a fitted effect of over 50% in size
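HEK293 cells carrying firefly luciferase reporters were seeded at 2,500 per well in Opti-MEM and cultured for 24 h. They were then treated with compounds at up to 57.5 uM final for 24 h at 37 degrees C before Dual-Glo luminescence readout.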
HTT-AS act: Primary qHTS for Identification of Small Molecule Activators of Huntingtin-Antisense Promoter Activity. Potency, µM (top dose mostly 57.5 µM), for inactives: top-dose activity change, positive = activation, actives largely listed as activators. actives 0.24% (n = 48,000). HEK293 HTT-AS promoter firefly luciferase reporter, 24 h; response scale: percent change from vehicle, -100% = no light. AID 1508624, 2021; further: potency means the concentration at half of the fitted maximal effect; nearly all actives have a fitted effect of over 55% in size
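Luminescence was read after Dual-Glo reagent and a 10 min room-temperature incubation. Values were normalized to vehicle (0% activity) and zero RLU (-100% activity). Reporter HEK293 cells had been exposed to compounds (up to 57.5 uM final) for 24 h.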
NNMT inh: Counterscreen qHTS for Inhibitors of N-terminal methyltransferase 1 (NTMT1): NNMT MTaseGlo assay | shares compounds with NTMT1 inh | NNMT MTase-Glo luminescence, SAH detection | Potency, µM (series often up to 57.1 µM), without a hit: at the highest dose activity, negative = inhibition, hits mostly inhibitors | actives 10% (n = 120) | AID 1645878, 2021
Target sequence (P40261 whole entry, looked up): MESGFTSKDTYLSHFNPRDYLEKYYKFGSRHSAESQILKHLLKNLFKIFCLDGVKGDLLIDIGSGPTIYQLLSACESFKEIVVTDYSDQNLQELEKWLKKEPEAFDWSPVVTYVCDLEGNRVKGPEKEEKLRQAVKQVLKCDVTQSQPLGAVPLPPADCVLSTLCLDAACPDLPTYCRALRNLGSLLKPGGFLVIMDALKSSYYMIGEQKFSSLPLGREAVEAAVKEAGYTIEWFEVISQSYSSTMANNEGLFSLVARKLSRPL
* hit, by the source's call; ? = inconclusive; . = no result shown; ! = not active in a repeat; [ ] = remark or other dose. The call rests on the fitted dose curve; in most records, active means well fitted curve in the direction sought with a large enough effect; inconclusive means small, poorly fitted or top-dose-only effect, or another doubt; inactive means no such curve, though single readings can be large; an effect the other way counts as inactive or inconclusive.

SMILES	NTMT1 inh	FH mod	HTT prom inh	HTT-AS act	NNMT inh
COc1cc2c(cc1OCCCN1CCCC1)N=C(N)C21CCC1	1.2%	-0.2%	.	.	.
O=C1NC(=O)/C(=C/c2ccc3c(c2)OC(F)(F)O3)S1	-1.1%[57.5 µM]	?	.	.	.
O=C(O)c1ccc(O)c2ncc(N3CC(N4CCOCC4)C3)cc12	5.3%[57.5 µM]	.	.	.	.
Cc1ccc(C)c(NC(=O)/C(C#N)=C/c2ccc(C(C)C)cc2)c1	?	6.1%	-19.4%	19.2%	.
COc1cc(N2CCC(N(C)C)CC2)ccc1Nc1ncc(Cl)c(Nc2ccccc2P(C)(C)=O)n1	?	-1.4%	.	.	.
O=C(Nc1ccc(C(O)(C(F)(F)F)C(F)(F)F)cc1)c1ccc(C(F)(F)F)cc1	1.8%[57.5 µM]	-19.4%	.	.	.
Clc1ccc(Nc2nnc(Cc3ccncc3)c3ccccc23)cc1	89.1µM*!	-3.4%	?	-19.7%	?
CC(C)(C)c1ccc(-c2nc3ccccc3[nH]2)cc1	10µM*	0.4%[53.3 µM]	.	.	?
CN(C)CCCn1cc(C2=C(c3c[nH]c4ccccc34)C(=O)NC2=O)c2ccccc21	25.1µM*	1.0%	.	.	?
COc1ccc(OC)c(NC(=O)Cn2ccn(-c3ccc(OC)c(OC)c3)c(=O)c2=O)c1	-7.6%	0.4%	-18.4%	-1.1%	.
Nc1ncnc2c1nc(Cl)n2C1O[C@H](CO)[C@@H](O)[C@H]1O (some centres not stated)	?	9.9%	.	.	.
COc1ccc(/C=C/c2nc(NCCCN(C)C)c3ccccc3n2)cc1	.	3.8%[53.3 µM]	.	.	.
O=C(O)CSc1cc(NS(=O)(=O)c2ccc(Br)cc2)c2ccccc2c1O	28.2µM*	15.8µM*	.	.	?
CCOC(=O)c1ccc(NC(=O)CCc2c(C)nc3cc(-c4ccc(OC)cc4OC)nn3c2C)cc1	7.0%	-11.1%	-15.6%	-14.7%	.
